These results are taken from PubChem BioAssay AID651951 (The Scripps Research Institute Molecular Screening Center, 2012).

The campaign covered roughly 2,400 compounds. About 1,100 (46%) were called active. The set was probably picked from earlier hits. A selection follows. A number with no mark means an inactive call.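 How the source made its calls: active means inhibition above the run cutoff, the mean inhibition of all test compounds plus 3 SD (cut at about 49% in these data); inactive means the rest.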

The target in this assay is Trace amine-associated receptor 1 (Homo sapiens) (UniProt Q96RJ0). Nature of the assay: loss of beta-PEA response after agonist pre-exposure – cell-based, fluorescence, tachyphylaxis, counter-screen for TAAR1 agonist project, confirmation (AID 651951).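 Further: beta-PEA stimulus applied at its EC80; loss of beta-PEA calcium signal after compound pretreatment read as receptor desensitization; 0% = DMSO with beta-PEA at EC80 and 100% = DMSO alone without agonist.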 To be noted: CHO RD-HGA16 hTAAR1, Fluo-8 calcium, at 3 µM, hits give high values.
Sequence of Trace amine-associated receptor 1 (Homo sapiens) (Q96RJ0 whole entry, looked up): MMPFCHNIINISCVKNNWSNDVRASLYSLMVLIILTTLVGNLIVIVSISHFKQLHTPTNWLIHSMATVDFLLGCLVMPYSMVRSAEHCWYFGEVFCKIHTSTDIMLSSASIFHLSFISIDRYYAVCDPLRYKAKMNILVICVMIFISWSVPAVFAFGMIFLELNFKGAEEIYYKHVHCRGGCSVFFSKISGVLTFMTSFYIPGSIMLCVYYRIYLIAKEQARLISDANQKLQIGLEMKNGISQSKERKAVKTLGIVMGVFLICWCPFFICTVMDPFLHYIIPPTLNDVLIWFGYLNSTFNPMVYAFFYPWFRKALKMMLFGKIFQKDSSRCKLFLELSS
With `CN(C)c1ccc(/C=C2\NC(=S)N(Cc3ccccc3)C2=O)cc1`, the inhibition was 63.9% (active).

For `CCOc1ccc(Br)cc1CSC(=N)N`, the inhibition was 67% (active).

Take `CN(C(=O)CN(CCO)CC(=O)N(C)C(C)(C)Cc1ccccc1)C(C)(C)Cc1ccccc1`: the inhibition was 94.8% (active).

In the case of `CC(NC(=O)c1cc(-c2ccccc2)on1)c1ccccc1` (centres undefined), the inhibition was 51.1% (active).

For the compound `O=C(COC(=O)Cc1ccccc1F)NCCc1ccccc1`, the inhibition was 86% (active).

For the compound `NC(=O)C1=C[C@H](c2csc3ccccc23)C[C@H](OCc2ccc(CO)cc2)O1`, the inhibition is 50.8% (active).

`O=C(Nc1ccccc1)Nc1nnc(COc2ccccc2F)s1`: the inhibition is 72.4% (active).

For the compound `NC[C@H](Cc1ccccc1)NCCc1cc(C(F)(F)F)cc(C(F)(F)F)c1`, the inhibition is 12.9%.

Take `CCCCOc1ccc(CSC(=N)N)cc1[N+](=O)[O-]`: the inhibition was 12.3%.

With `C#CCOc1ccc(/C=C2/C(=O)NN(c3ccccc3)C2=O)cc1OC`, the inhibition is 39%.

Consider `OC(CNCCc1ccc(Cl)cc1Cl)COc1ccccc1` (centres undefined), for which the inhibition is 79.2% (active).

On to `CC(=O)Oc1ccc(Cn2c(C)c(C(=O)NCc3ccc(C#N)cc3)sc2=O)cc1`, for which the inhibition is 72.9% (active).

In the case of `CCCC1CCC(=NNC(=S)NCCc2ccccc2)CC1` (centres undefined), the inhibition is 51.7% (active).

With `Cc1ccc(O)c(NC(=S)NC(=O)COc2ccc(Br)cc2)c1`, the inhibition was 104% (active).

Regarding `COc1cccc(N(CC(=O)N2CCc3ccccc3C2)S(C)(=O)=O)c1`, the inhibition was 15.3%.

Regarding `CCc1c(-c2ccccc2OC)ncn1CCc1ccccc1OC`, the inhibition was 39.8%.

As to `c1ccc2c(c1)OCC(CNc1ncnc3nc[nH]c13)O2` (centres undefined), the inhibition was 106% (active).

For `CC(C)(C)CC(=O)Nc1nc(C(N)Cc2ccc(C(F)(F)F)cc2)cs1` (centres undefined), the inhibition was 58.9% (active).

Consider `CCCOc1ccc(-c2c(C(=O)N/N=C/c3ccco3)nnn2-c2nonc2N)cc1`, for which the inhibition is 13.2%.

For the compound `COc1ccc2c(c1)OC(O)(C(F)(F)C(F)F)CC2=O` (centres undefined), the inhibition is 11.2%.

On to `CCCCCc1c(-c2ccc(OC)c(OC)c2)ncn1CCc1ccccc1OC`, for which the inhibition is 97.1% (active).

For the compound `COc1ccc(C(=O)NC(=S)NNC(=O)CCc2ccccc2)cc1`, the inhibition is 68.4% (active).

Regarding `C[C@H](NC(=O)c1ccccc1)C(=O)OCC(=O)c1c[nH]c2ccccc12`, the inhibition is 79.2% (active).

Regarding `Cc1ccc(Sc2cc(N3CCOCC3)nc(-c3ccccc3)n2)cc1`, the inhibition was 7.49%.

Turning to `CCCc1cc(C(=O)Nc2ccc(C(=O)OC)cc2)cs1`, the inhibition was 11%.

As for `Cc1ccn2c(=O)c(C(=O)NCCC3=CCCCC3)c(O)nc2c1`, the inhibition is 65.7% (active).

In the case of `O=C(Cc1ccc(Cl)cc1)NC(=S)Nc1ccccc1O`, the inhibition was 106% (active).

On to `COc1ccc(Cl)cc1C(=O)NNC(=S)NC(=O)/C=C/c1ccco1`, for which the inhibition was 67.7% (active).

On to `Cc1onc(-c2ccccc2)c1C(=O)NNC(=S)NC(=O)c1ccc(F)cc1`, for which the inhibition is 65.3% (active).

On to `O=C(Nc1cccc(NC(=O)c2ccc(Br)cc2)c1)c1ccccc1`, for which the inhibition is -9.63%.

In the case of `COc1ccc(OC)c(C(c2nnnn2C(C)(C)C)N2CCc3ccccc3C2)c1` (centres undefined), the inhibition was 17.8%.

`COc1cc(OC)cc(C(=O)N[C@H](C(=O)OCC(=O)NC(C)c2ccccc2)C(C)C)c1` (some centres undefined): the inhibition is 12.6%.

Consider `Cc1ccccc1-c1nc(CS(=O)(=O)CC(=O)N2CCc3ccccc3C2)c(C)o1`, for which the inhibition is 25.5%.

With `O=C(CCCN=C1NS(=O)(=O)c2ccccc21)OCC(=O)c1ccc(F)c(F)c1`, the inhibition is 37.4%.

Take `O=C(c1noc2c1CCCC2)N1CCc2ccccc2C1`: the inhibition was 5.47%.

For the compound `Nc1cc(OC(=O)c2ccccc2Br)nn1S(=O)(=O)c1ccccc1`, the inhibition was 11.7%.

As for `Nc1c(C(=O)c2cccs2)sc2nsc(SCCN3CCCCC3)c12`, the inhibition is 60.8% (active).

`COc1ccc(CC(N)c2csc(NC(=O)Cc3ccccc3)n2)cc1` (centres undefined): the inhibition was 23.6%.

As to `COC(=O)c1[nH]c2cccc(C)c2c1NC(=O)CN1CCCc2ccccc21`, the inhibition was 35.7%.

`CCC(c1nnnn1Cc1ccco1)N(CCc1ccccc1)Cc1cc2ccc(OC)cc2[nH]c1=O` (centres undefined): the inhibition was 13.2%.

Regarding `O=C(NNC(=S)NC(=O)c1cn(-c2ccccc2)nc1-c1ccccc1)c1ccncc1`, the inhibition is 79.3% (active).

Consider `O=C1C=C(c2ccc(Cl)cc2)C(=O)N1Nc1ccccc1`, for which the inhibition is 72.8% (active).

For the compound `CCOC(=O)Cc1csc(NC(=O)Nc2ccccc2)n1`, the inhibition was 28.9%.

As for `c1ccc(-c2csc(N3CCc4ccccc4C3)n2)cc1`, the inhibition is 15.3%.

Consider `Nc1cccc2c1C(=O)N(Cc1nnc(-c3ccccc3Br)o1)C2=O`, for which the inhibition was 26.5%.

For the compound `Cc1cc(=O)oc2c(C)c(OCC(=O)NCCN3CCOCC3)ccc12`, the inhibition is 2.28%.

`O=C(N[C@H](C(=O)N1CCC[C@H]1C(=O)NCCc1ccccc1Cl)c1ccccc1)c1ccccc1`: the inhibition is 85.5% (active).

In the case of `CC(Oc1ccc(Cl)cc1)C(=O)OCC(=O)Nc1ncc(Cl)cc1Cl` (centres undefined), the inhibition is 7.27%.

As for `COc1ccc(C(=O)CN2C(=O)NC(C)(c3ccc(C)cc3)C2=O)cc1OC` (centres undefined), the inhibition was 10.7%.

As for `CCCSc1nc2c(c(=O)n(C)c(=O)n2C)n1Cc1ccc(C)cc1`, the inhibition was 37.9%.

With `CSc1nc(N)c(C#N)c(-c2ccccc2Cl)c1C#N`, the inhibition was 24.1%.

In the case of `COCCCn1c(Cc2csc(Nc3cccc(Cl)c3)n2)nnc1SCC(=O)OC1CCCCC1`, the inhibition is -2.24%.

As to `O=C(NCCc1ccccc1)C(=O)NCC1OCCN1S(=O)(=O)c1cccs1` (centres undefined), the inhibition is 36.3%.

Regarding `CCC(C(=O)Nc1ccc(C(C)C)cc1)c1ccccc1` (centres undefined), the inhibition was 103% (active).

Consider `Cc1c(CNCCc2ccccc2)c(C(=O)O)c(C)n1-c1ccccc1`, for which the inhibition is 53.7% (active).

Regarding `CCCCc1c(-c2ccc(Br)cc2)ncn1CCc1ccccc1OC`, the inhibition was 49.3% (active).

Turning to `Cc1cc(C)c2cc(C#N)c(N3CCNCC3)nc2c1`, the inhibition is 79.8% (active).

Take `O=c1cnnc(Nc2ccccc2)[nH]1`: the inhibition is 60.1% (active).

Take `CCCn1c(O)c(CN2CCCC(C)C2)c(C)c(C#N)c1=O` (centres undefined): the inhibition was 55.8% (active).

For `c1ccc(C2CNCc3c2ccc2ccccc32)cc1` (centres undefined), the inhibition was 95.2% (active).

For `CCCCCCCCCCOC(=O)Cn1c(COc2ccc(C)cc2)[n+](C)c2ccccc21`, the inhibition was 102% (active).

`NC(Cc1ccccc1)c1csc(Nc2cc(Oc3ccccc3)ncn2)n1` (centres undefined): the inhibition is 65.7% (active).

With `O=C(Nc1ccncc1)Nc1ccc(F)cc1`, the inhibition was 76.4% (active).

`CCCCCC(=O)NC(=S)NNC(=O)c1ccc([N+](=O)[O-])cc1`: the inhibition is 61% (active).

As to `Nc1c(NCCc2ccccc2)c2ccccc2oc1=O`, the inhibition is 53.6% (active).

`S=C(Nc1ccc(Br)cc1)NC1CCN(Cc2ccccc2)CC1`: the inhibition is 48.3%.

With `CCc1ccc(-c2nn(-c3ccccc3)cc2CSC(=N)N)cc1`, the inhibition was 25.1%.

In the case of `COc1ccc(NC(=O)C(=O)NCC(c2ccco2)N2CCc3ccccc3C2)cc1` (centres undefined), the inhibition was -6.26%.

As for `O=[N+]([O-])c1cc(S(=O)(=O)NCCc2ccccn2)ccc1Cl`, the inhibition is 39%.

With `CCC(c1nnnn1Cc1ccco1)N(CCc1ccccc1)Cc1cc2cccc(C)c2[nH]c1=O` (centres undefined), the inhibition is 20.6%.

Regarding `Cc1cc2nc3c(=O)[nH]c(=O)nc-3n(C[C@H](O)[C@H](O)[C@H](O)CO)c2cc1C`, the inhibition is 53.2% (active).

For the compound `CCc1ccccc1S(=O)(=O)Cc1ccc(C(=O)NCCc2ccccc2)o1`, the inhibition is 77.1% (active).

With `Cc1cccc(NC(=O)C(C)N2C(=O)C3C4CC(C(Br)C4Br)C3C2=O)c1` (centres undefined), the inhibition was 52.5% (active).

As to `COc1ccc(C(N)c2csc(NC(=O)Nc3cccc(C(F)(F)F)c3)n2)cc1` (centres undefined), the inhibition is 44.9%.

Regarding `CCCCc1c(-c2ccc(Cl)cc2)ncn1CCc1ccccc1OC`, the inhibition was 83.4% (active).

On to `O=C(/C=C/[C@H]1O[C@@H](n2cnc3c(NC(=O)c4ccccc4)ncnc32)[C@H](O)[C@@H]1O)NCc1ccccc1`, for which the inhibition is -5.17%.

Take `CCCCCc1c(-c2cccc(Br)c2)ncn1CCc1ccccc1OC`: the inhibition is 20.5%.

As for `Oc1ccc2ccc3cccc[n+]3c2c1`, the inhibition was 19.6%.

For the compound `O=C(Nc1ccc(Cl)cc1)N1CCc2[nH]c3ccccc3c2C1`, the inhibition is 12.4%.

Consider `Nc1nonc1-n1nnc(C(=O)N/N=C/c2ccc(Cl)cc2)c1-c1ccc2c(c1)OCO2`, for which the inhibition was 37.8%.

Turning to `Cn1c(=O)c(=O)n(C)c2cc(S(=O)(=O)NCCc3ccccc3)ccc21`, the inhibition is 73.1% (active).

In the case of `COc1ccc2cc(-c3[nH]ncc3CNCCn3nc(C)cc3C)ccc2c1`, the inhibition is 13%.

As to `COc1ccc(C(=O)NC(=S)NNC(=O)c2c(-c3ccccc3)noc2C)cc1`, the inhibition was 29.8%.

`CCN(CC)c1ccc2oc(=O)c(C)nc2c1`: the inhibition is 25.7%.

On to `NC(c1ccccc1)c1csc(NC(=O)Nc2cccc(C(F)(F)F)c2)n1` (centres undefined), for which the inhibition was 50.7% (active).

Take `O=C(NCCc1ccccc1)/C(=C\c1ccc([N+](=O)[O-])cc1)NC(=O)c1ccccc1`: the inhibition was 7.67%.

Turning to `CCCc1ccc(OCC(=O)NNC(=S)NC(=O)c2ccco2)cc1`, the inhibition is 71.9% (active).

Consider `Cc1ccc(NC(=O)CCN2CCc3ccccc3C2)cc1`, for which the inhibition is 78% (active).

`COc1ccc(OC)c(NC(=S)N2CCc3ccccc3C2)c1`: the inhibition is 40.2%.

In the case of `CC(Oc1ccc2ccccc2c1)C(=O)NNC(=S)NC(=O)c1ccco1` (centres undefined), the inhibition is 70.9% (active).

For `CC(=O)Nc1ccccc1Sc1ccc2c3c(cccc13)C(=O)N(c1ccc(C)cc1)C2=O`, the inhibition was 5.11%.

As to `CN(C)CCCN(C(=O)c1ccc(S(=O)(=O)N2CCCCCC2)cc1)c1nc2ccc(Br)cc2s1`, the inhibition was 41.1%.

Consider `O=C(Nc1ccc(F)cc1)Nc1nnc([C@H]2C[C@H](O)[C@@H](CO)O2)s1`, for which the inhibition was 25.5%.

Consider `N#Cc1ccc(OCCCN2CCC(C(O)(c3ccccc3)c3ccccc3)CC2)c(F)c1`, for which the inhibition was 23.9%.

For the compound `c1ccc(Nc2nc(N3CCOCC3)c3ccccc3n2)cc1`, the inhibition is 93% (active).

In the case of `COc1ccc(C(=O)NNC(=S)NC(=O)c2ccccc2)cc1`, the inhibition was 76.1% (active).

With `O=C(CSc1nc(-c2ccco2)cc(C(F)(F)F)n1)NCc1cccs1`, the inhibition was -5.52%.

With `COc1cccc(-c2cnc(OC(C)(C)C)nc2OC(C)(C)C)c1`, the inhibition is 3.93%.

On to `COc1cc(OC)c(-n2cc(-c3ccc(Cl)cc3)[nH]c2=O)cc1Cl`, for which the inhibition was 79.8% (active).

As to `S=C(NCCc1ccccc1)N1CCn2cccc2C1c1ccncc1` (centres undefined), the inhibition is 83.2% (active).

Consider `Nc1nnn(CC(=O)N/N=C/c2ccccc2)n1`, for which the inhibition was 17.8%.

`S=C(NCCCc1cnc[nH]1)NCCCN(Cc1ccc(Cl)c(Cl)c1)c1ccc(Br)cn1`: the inhibition was 59.7% (active).

For the compound `O=C(O)C1C2C=CC(O2)C1C(=O)NCCc1cccc(Cl)c1` (centres undefined), the inhibition was 92.1% (active).

With `CCCCC(=O)NNC(=S)NC(=O)C(c1ccccc1)c1ccccc1`, the inhibition is 107% (active).

In the case of `Cc1ccc(Cl)cc1N1CCN(C(=O)c2cccc3c(=O)c(C)c(-c4ccccc4)oc23)CC1`, the inhibition is 80.9% (active).

On to `CCCCCc1c(Cc2ccccc2)ncn1CCc1ccccc1OC`, for which the inhibition was 88.8% (active).

For `Cc1ccccc1NC(=S)NC(=O)Cc1ccc(Cl)cc1`, the inhibition is 81.5% (active).

`Cc1ccc(S(=O)(=O)N(CC(=O)N2CCc3ccccc3C2)c2cccc(Cl)c2)cc1`: the inhibition was 29.8%.

With `O=C1CCCC(O)=C1C=NCCc1ccccc1`, the inhibition was 32.1%.

Regarding `CN(C)CCCN(C(=O)c1ccc(S(=O)(=O)N2CCCc3ccccc32)cc1)c1nc2ccc(F)cc2s1`, the inhibition was 53.1% (active).

Take `c1ccc2c(c1)C(=NC1CCCCC1)NC2=NC1CCCCC1`: the inhibition is 42.2%.

With `O=Cc1c(NCCc2cccc(F)c2)c2ccccc2[nH]c1=O`, the inhibition is 36.8%.

As to `O=C1CCCN2N=C(SCC(=O)Nc3ccc(Br)cc3)SC2=N1`, the inhibition is 36.4%.

Take `Fc1ccc(NC(=S)N2CCc3[nH]c4ccccc4c3C2)cc1`: the inhibition is 28.1%.

As usually defined, the inhibition is the drop in the measured response relative to a control, in per cent.
